Reference: PubChem BioAssay (EPA / NIEHS)
The source made the active and inactive calls. How the source made its calls: active means hit-call score of the fitted dose curve at least 0.9, where 1 is the maximum; inactive means score below 0.9.

test: CCTE_Harrill_HTTr_Apoptosis_MCF7: CCTE's 6-hour Apoptosis Assessment for the High-Throughput Transcriptomics (HTTr) Platform, in MCF-7 cells cultured in DMEM + 10% fetal bovine serum, Harrill Lab (AID 2284011)
From the text: This is a cell-based assay that evaluates apoptosis using high content imaging to evaluate activation of caspase-3/7 using the CellEvent Caspase 3/7 Green detection reagent in 384-well format.One of seven assay components measured from the CCTE_Harrill_HTTr_Apoptosis assay. This was part of a full screening experiment. This is a cell-based assay that evaluates apoptosis in MCF-7 cells cultured in DMEM + 10% fetal bovine serum. High content imaging is used to evaluate activation of caspase-3/7 using the CellEvent Caspase 3/7 Green detection reagent. Measurements are taken at 6 hours after chemical dosing in 384-well format.The assay component endpoint CCTE_Harrill_HTTr_Apoptosis_MCF7 was analyzed with bidirectional fitting relation to DMSO as the negative control and baseline of activity. Using a type of viability reporter, gain-of-signal activity can be used to evaluate activation of caspase-3/7 using the CellEvent Caspase 3/7 Green detection reagent to understand changes in apoptosis. To generalize the intended target to other relatable targets, this assay endpoint is annotated to cell cycle, where the subfamily is apoptosis.
Chemicals were tested in MCF7 cells in an eight point dilution series with a six hour exposure duration.

SMILES | outcome | AC50
C#CCN(C)Cc1ccccc1 | inactive | 
COc1ccc2cc([C@H](C)C(=O)O)ccc2c1 | inactive | 
NCc1ccccc1 | inactive | 
CC(=O)CCCCn1c(=O)c2c(ncn2C)n(C)c1=O | inactive | 
CN(C)CCCN1c2ccccc2CCc2ccc(Cl)cc21 |  | 45.5 µM (active)
Cc1cccnc1 | inactive | 
Nc1c2c(nc3ccccc13)CCCC2 | inactive | 
CC(C)n1c(/C=C/[C@@H](O)C[C@@H](O)CC(=O)O)c(-c2ccc(F)cc2)c2ccccc21 | inactive | 
CCOC(=O)CC(=O)OCC | inactive | 
C[C@H]1C[C@H]2[C@@H]3CCC4=CC(=O)C=C[C@]4(C)[C@@]3(F)[C@@H](O)C[C@]2(C)[C@@]1(O)C(=O)CO | inactive | 
OCCCC1CCCCC1 | inactive | 
CN(C)CCC(c1ccc(Cl)cc1)c1ccccn1 (stereo not given) | inactive | 
Clc1ccccn1 | inactive | 
Nc1ccc(S(=O)(=O)Nc2cnc3ccccc3n2)cc1 | inactive | 
O=c1n(CCCN2CCN(c3cccc(Cl)c3)CC2)nc2ccccn12 | inactive | 
CCCCCC[C@@H](O)C/C=C\CCCCCCCC(=O)O | inactive | 
COc1ccc(CCN(C)CCCC(C#N)(c2ccc(OC)c(OC)c2)C(C)C)cc1OC (stereo not given) | inactive | 
COc1ccc([C@@H]2Sc3ccccc3N(CCN(C)C)C(=O)[C@@H]2OC(C)=O)cc1 | inactive | 
Cc1cc(C)c(C=C2C(=O)Nc3ccccc32)[nH]1 |  | 15.2 µM (active)
CC(COc1ccccc1)N(CCCl)Cc1ccccc1 (stereo not given) | inactive | 

SMILES | outcome | AC50
CCOc1nc2cccc(C(=O)OC(C)OC(=O)OC3CCCCC3)c2n1Cc1ccc(-c2ccccc2-c2nn[nH]n2)cc1 (stereo not given) | inactive | 
COc1ccc(C(=O)c2ccccc2O)c(O)c1 | inactive | 
Nc1cc(-c2ccncc2)c[nH]c1=O | inactive | 
C1=CCC(c2ccccc2)CC1 (stereo not given) | inactive | 
c1ccc(CNc2ncnc3nc[nH]c23)cc1 | inactive | 
CC1(C)[C@@H](O[C@H]2O[C@H](C(=O)O)[C@@H](O)[C@H](O)[C@H]2O[C@@H]2O[C@H](C(=O)O)[C@@H](O)[C@H](O)[C@H]2O)CC[C@]2(C)[C@H]3C(=O)C=C4[C@@H]5C[C@@](C)(C(=O)O)CC[C@]5(C)CC[C@@]4(C)[C@]3(C)CC[C@@H]12 | inactive | 
CCCCC(=O)O[C@]1(C(=O)CO)[C@@H](C)C[C@H]2[C@@H]3CCC4=CC(=O)C=C[C@]4(C)[C@@]3(F)[C@@H](O)C[C@@]21C | inactive | 
O=C(C(=O)c1ccccc1)c1ccccc1 | inactive | 
NC(N)=Nc1nc(CSCCC(N)=NS(N)(=O)=O)cs1 | inactive | 
Cc1c(N(C)CS(=O)(=O)O)c(=O)n(-c2ccccc2)n1C | inactive | 
O=C(OOC(=O)c1ccccc1)c1ccccc1 | inactive | 
CCCc1c(OCCCCc2nn[nH]n2)ccc(C(C)=O)c1O | inactive | 
CC(CCc1ccccc1)NCC(O)c1ccc(O)c(C(N)=O)c1 (stereo not given) | inactive | 
CCOC(=N)CC(=O)OCC | inactive | 
CCc1cc(C(N)=S)ccn1 | inactive | 
N#CCC(=O)O | inactive | 
OCC1CC2CC1C1CCC(CO)C21 (stereo not given) | inactive | 
O=C1OCCN1N=Cc1ccc([N+](=O)[O-])o1 | inactive | 
CCCCC(CC)COC(=O)C=Cc1ccc(OC)cc1 (stereo not given) | inactive | 
COc1cc(OC)c(C(=O)CCCN2CCCC2)c(OC)c1 | inactive | 
